# In publication PMC7862700, “An all-to-all approach to the identification of sequence-specific readers for epigenetic DNA modifications on cytosine”:
# Assays:
# Experiment in all cases: DAPPL (digital affinity profiling via proximity ligation, sequencing); 10 mM Tris-HCl pH 7.5, 50 mM NaCl, 1 mM DTT, 4% glycerol, room temperature, 30 min; GST-TFs on glutathione beads, 16-mer random dsDNA library, 0.1% formaldehyde crosslink after washing; high values mean tight binding
# Details in all cases: protein: recombinant; tags: N-terminal GST; dsDNA, one strand shown
# [1] = target: T1, FLI1 (Homo sapiens, UniProt Q01543 1-452)
# T1 sequence: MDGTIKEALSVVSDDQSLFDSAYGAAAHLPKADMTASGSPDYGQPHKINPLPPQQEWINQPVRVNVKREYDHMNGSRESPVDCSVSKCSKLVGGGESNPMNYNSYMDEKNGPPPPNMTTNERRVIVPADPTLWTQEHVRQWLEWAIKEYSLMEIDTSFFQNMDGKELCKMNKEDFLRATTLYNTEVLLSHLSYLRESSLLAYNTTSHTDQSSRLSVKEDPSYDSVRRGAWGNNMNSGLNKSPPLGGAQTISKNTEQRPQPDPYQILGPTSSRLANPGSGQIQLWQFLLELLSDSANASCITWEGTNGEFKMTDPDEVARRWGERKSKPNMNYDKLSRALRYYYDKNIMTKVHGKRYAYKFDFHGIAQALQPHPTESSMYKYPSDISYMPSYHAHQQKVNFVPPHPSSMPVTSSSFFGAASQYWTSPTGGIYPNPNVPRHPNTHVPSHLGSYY
# Method in brief: (§1)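 Yeast served to express human transcription factors as GST fusions, which were then captured on glutathione beads and labelled with DNA barcodes. Pooled with a tag-only sample, they were incubated with 200 nmole of a 16-mer random double-stranded DNA library for 30 min at room temperature in Tris/NaCl/DTT/glycerol buffer, washed, crosslinked with 0.1% formaldehyde, ligated by proximity, amplified by PCR and sequenced. Dividing each hexamer's read frequency for a factor by its frequency for the tag-only sample gives the binding signal.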
# [2] = target: T2, ELK1 (Homo sapiens, UniProt P19419 1-428)
# T2 sequence: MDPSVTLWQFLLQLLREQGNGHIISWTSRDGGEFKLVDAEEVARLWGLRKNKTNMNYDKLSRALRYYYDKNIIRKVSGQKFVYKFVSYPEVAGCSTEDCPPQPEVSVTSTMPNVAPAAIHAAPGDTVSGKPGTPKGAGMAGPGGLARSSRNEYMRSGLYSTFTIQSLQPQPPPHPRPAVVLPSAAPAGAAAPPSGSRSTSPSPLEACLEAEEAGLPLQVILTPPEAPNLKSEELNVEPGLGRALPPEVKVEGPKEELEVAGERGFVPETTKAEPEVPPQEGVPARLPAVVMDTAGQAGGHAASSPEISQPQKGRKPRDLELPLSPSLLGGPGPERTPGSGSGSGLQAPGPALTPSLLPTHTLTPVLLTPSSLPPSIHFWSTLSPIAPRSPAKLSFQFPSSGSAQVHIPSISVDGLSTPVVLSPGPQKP
# Method in brief: as §1
# [3] = target: ELF1 (Homo sapiens, UniProt P32519 1-619)
# ELF1, sequence (P32519 whole entry): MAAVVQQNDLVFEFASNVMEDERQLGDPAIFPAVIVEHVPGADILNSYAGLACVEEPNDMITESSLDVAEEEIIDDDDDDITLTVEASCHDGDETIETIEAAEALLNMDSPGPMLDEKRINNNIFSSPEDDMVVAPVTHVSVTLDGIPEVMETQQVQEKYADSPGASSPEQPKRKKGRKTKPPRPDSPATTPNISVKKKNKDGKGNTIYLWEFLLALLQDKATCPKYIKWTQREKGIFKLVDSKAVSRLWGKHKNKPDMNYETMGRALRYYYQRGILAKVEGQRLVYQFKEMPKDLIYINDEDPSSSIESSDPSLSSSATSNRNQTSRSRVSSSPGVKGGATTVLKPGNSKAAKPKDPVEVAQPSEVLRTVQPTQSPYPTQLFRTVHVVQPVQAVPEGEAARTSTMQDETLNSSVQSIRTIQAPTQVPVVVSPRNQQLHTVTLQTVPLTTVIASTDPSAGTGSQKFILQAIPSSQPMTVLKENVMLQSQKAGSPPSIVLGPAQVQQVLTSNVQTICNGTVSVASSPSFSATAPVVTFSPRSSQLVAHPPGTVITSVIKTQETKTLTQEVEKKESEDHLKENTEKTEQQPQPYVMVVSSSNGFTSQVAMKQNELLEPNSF
# Method in brief: as §1
# [4] = target: SPIB (Homo sapiens, UniProt Q01892 1-262)
# SPIB, sequence (Q01892 whole entry): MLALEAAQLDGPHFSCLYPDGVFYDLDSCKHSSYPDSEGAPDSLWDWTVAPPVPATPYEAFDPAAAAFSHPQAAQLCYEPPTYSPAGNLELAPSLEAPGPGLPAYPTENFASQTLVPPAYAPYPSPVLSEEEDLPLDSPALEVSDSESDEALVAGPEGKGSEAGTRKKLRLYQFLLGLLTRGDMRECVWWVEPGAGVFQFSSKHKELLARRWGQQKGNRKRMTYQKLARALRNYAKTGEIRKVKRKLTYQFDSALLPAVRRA
# Method in brief: as §1
# [5] = target: T3, ELK3 (Homo sapiens, UniProt P41970 1-407)
# T3 sequence: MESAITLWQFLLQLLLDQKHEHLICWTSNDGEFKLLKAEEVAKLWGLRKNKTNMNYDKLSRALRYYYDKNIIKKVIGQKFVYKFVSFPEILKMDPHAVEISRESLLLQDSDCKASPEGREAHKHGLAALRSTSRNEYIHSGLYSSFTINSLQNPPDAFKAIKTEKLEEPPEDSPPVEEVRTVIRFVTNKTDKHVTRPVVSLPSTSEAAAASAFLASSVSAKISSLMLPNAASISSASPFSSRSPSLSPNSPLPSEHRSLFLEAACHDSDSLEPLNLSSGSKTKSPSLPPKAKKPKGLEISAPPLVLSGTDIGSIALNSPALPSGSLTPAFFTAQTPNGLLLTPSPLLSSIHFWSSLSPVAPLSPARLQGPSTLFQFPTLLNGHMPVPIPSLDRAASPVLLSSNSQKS
# Method in brief: as §1
# [6] = target: T4, SPIC (Homo sapiens, UniProt Q8N5J4 1-248)
# T4 sequence: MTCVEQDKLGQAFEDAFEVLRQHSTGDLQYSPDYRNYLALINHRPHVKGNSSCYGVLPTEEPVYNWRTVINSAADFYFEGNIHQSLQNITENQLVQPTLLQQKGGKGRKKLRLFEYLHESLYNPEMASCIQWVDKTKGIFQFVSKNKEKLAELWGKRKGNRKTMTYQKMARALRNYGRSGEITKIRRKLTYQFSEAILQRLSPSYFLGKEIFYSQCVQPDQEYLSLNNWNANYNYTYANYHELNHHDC
# Method in brief: as §1
# [7] = target: ELF4 (Homo sapiens, UniProt Q99607 1-663)
# ELF4, sequence (Q99607 whole entry): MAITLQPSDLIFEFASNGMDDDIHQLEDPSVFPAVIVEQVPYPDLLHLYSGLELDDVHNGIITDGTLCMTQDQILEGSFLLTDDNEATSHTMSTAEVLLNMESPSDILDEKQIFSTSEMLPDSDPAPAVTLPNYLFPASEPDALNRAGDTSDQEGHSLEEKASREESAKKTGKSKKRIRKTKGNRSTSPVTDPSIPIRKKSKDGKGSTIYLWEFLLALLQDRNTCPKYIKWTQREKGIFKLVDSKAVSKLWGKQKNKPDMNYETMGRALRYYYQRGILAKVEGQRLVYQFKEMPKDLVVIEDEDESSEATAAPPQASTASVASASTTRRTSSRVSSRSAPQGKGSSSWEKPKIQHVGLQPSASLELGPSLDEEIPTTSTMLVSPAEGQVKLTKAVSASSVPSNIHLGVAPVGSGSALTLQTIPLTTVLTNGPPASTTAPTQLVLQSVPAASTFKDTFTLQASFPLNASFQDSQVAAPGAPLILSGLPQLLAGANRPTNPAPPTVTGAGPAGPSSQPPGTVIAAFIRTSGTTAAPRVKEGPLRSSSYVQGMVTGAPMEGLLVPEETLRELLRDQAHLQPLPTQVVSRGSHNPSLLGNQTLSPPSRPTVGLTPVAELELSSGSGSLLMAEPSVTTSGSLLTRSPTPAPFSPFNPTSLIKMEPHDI
# Method in brief: as §1
# [8] = target: T5, ELK4 (Homo sapiens, UniProt P28324-2 1-405)
# T5 sequence: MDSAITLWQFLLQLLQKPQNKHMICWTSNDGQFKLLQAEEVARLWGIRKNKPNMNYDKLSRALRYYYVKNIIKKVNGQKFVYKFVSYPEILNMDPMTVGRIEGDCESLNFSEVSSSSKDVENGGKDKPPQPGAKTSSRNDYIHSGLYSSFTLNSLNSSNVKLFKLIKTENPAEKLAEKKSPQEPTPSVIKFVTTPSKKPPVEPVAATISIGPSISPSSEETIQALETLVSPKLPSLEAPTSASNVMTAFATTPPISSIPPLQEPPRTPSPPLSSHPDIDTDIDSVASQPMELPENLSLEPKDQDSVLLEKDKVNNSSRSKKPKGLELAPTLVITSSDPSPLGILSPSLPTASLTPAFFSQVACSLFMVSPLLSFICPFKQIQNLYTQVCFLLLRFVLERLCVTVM
# Method in brief: as §1
# [9] = target: T6, ETV2 (Homo sapiens, UniProt O00321 1-342)
# T6 sequence: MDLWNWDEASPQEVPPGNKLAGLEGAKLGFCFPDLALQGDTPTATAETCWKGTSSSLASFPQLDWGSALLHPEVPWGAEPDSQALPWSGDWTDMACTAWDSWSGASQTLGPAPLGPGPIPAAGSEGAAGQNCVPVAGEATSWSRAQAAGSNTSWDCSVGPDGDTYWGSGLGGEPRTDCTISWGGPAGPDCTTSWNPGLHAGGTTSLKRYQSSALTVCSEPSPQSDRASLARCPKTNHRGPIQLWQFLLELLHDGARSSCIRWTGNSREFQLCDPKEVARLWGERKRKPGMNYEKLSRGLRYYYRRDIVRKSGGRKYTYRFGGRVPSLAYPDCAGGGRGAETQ
# Method in brief: as §1
# [10] = target: T7, ELF3 (Homo sapiens, UniProt P78545 1-371)
# T7 sequence: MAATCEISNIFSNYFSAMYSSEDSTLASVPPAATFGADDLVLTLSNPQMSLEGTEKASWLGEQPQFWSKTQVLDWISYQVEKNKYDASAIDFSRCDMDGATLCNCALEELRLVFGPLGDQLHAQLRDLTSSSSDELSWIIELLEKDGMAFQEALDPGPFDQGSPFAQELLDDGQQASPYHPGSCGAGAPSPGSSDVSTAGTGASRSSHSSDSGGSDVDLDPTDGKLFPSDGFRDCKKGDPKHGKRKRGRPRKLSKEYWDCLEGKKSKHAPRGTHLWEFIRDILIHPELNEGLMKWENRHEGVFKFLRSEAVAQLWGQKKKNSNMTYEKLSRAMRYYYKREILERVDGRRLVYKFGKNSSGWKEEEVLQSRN
# Method in brief: as §1
# [11] = target: T8, ERF (Homo sapiens, UniProt P50548 1-548)
# T8 sequence: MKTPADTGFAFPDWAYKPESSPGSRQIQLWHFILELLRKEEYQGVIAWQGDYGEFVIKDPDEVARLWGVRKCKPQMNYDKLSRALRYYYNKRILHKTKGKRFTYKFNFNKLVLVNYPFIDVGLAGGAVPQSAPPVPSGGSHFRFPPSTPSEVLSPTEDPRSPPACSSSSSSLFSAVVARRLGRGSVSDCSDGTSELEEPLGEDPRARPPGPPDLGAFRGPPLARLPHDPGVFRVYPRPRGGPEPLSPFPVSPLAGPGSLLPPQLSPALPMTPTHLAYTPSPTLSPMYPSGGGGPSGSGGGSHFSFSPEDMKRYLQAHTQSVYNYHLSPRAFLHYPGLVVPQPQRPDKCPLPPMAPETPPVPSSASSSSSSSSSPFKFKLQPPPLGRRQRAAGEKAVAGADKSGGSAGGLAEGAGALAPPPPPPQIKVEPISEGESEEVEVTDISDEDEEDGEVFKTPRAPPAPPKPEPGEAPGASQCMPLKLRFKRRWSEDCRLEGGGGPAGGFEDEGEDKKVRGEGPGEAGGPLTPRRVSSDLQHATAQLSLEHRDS
# Method in brief: as §1
# [12] = target: T9, ETV3L (Homo sapiens, UniProt Q6ZN32 1-361)
# T9 sequence: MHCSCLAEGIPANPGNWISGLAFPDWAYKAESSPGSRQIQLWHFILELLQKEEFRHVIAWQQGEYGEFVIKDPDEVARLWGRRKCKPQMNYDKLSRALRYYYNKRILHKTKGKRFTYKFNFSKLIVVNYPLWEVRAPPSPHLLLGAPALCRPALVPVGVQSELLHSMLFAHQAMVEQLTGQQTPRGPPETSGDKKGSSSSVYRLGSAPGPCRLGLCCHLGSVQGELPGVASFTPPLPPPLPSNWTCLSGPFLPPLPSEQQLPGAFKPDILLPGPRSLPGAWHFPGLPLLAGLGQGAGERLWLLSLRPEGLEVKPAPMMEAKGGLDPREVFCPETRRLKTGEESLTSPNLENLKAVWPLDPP
# Method in brief: as §1
# [13] = target: T10, ETS2 (Homo sapiens, UniProt P15036 1-469)
# T10 sequence: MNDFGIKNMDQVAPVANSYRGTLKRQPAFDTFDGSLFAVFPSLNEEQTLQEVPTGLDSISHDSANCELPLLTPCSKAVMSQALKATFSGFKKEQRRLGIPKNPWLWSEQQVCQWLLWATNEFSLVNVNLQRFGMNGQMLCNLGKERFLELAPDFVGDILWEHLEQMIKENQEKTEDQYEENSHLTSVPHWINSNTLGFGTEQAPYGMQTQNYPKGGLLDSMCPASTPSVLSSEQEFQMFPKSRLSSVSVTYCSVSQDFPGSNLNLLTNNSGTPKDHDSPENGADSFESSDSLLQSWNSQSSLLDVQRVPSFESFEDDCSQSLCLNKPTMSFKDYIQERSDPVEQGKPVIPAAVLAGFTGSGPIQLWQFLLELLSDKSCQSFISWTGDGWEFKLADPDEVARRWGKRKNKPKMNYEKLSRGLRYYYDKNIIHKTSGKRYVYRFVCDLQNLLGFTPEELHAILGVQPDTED
# Method in brief: as §1
# [14] = target: T11, ETV7 (Homo sapiens, UniProt Q9Y603 1-341)
# T11 sequence: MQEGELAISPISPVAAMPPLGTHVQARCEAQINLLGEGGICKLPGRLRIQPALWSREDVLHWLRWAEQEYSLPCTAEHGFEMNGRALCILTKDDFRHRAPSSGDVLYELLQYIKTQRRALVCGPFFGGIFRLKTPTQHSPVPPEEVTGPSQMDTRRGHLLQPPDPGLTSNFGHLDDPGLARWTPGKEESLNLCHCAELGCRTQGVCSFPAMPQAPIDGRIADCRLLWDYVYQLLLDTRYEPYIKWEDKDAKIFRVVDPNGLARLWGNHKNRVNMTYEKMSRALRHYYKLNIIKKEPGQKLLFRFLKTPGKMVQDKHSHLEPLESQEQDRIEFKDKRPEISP
# Method in brief: as §1
# [15] = target: T12, ETV3 (Homo sapiens, UniProt P41162-2 1-143)
# T12 sequence: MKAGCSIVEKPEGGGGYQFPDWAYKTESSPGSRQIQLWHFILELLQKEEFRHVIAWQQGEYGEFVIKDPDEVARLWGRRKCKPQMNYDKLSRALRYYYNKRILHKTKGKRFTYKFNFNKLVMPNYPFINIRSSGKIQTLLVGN
# Method in brief: as §1
sequence,measurement,setting,value
GATCTA,binding signal,[1],"1.12 fold enrichment (6-mer frequency, TF over GST control)"
same,binding signal,[2],"1.12 fold enrichment (6-mer frequency, TF over GST control)"
same,binding signal,[3],"1.03 fold enrichment (6-mer frequency, TF over GST control)"
same,binding signal,[4],"1.06 fold enrichment (6-mer frequency, TF over GST control)"
same,binding signal,[5],"1.12 fold enrichment (6-mer frequency, TF over GST control)"
same,binding signal,[6],"1.01 fold enrichment (6-mer frequency, TF over GST control)"
same,binding signal,[7],"1.04 fold enrichment (6-mer frequency, TF over GST control)"
same,binding signal,[8],"1.05 fold enrichment (6-mer frequency, TF over GST control)"
same,binding signal,[9],"1.11 fold enrichment (6-mer frequency, TF over GST control)"
same,binding signal,[10],"1.07 fold enrichment (6-mer frequency, TF over GST control)"
same,binding signal,[11],"1.04 fold enrichment (6-mer frequency, TF over GST control)"
same,binding signal,[12],"1.03 fold enrichment (6-mer frequency, TF over GST control)"
same,binding signal,[13],"1.04 fold enrichment (6-mer frequency, TF over GST control)"
same,binding signal,[14],"1.1 fold enrichment (6-mer frequency, TF over GST control)"
same,binding signal,[15],"1.04 fold enrichment (6-mer frequency, TF over GST control)"
